# Results reported in PubChem BioAssay (Tox21).
# Several values for one entry are separate records, joined by “and”; a condition that tells them apart may be missing. Equal values may be shown once. Records with an inconclusive call do not appear. Entries that show only a call come without a potency. More than one record can exist for a structure, and the calls need not agree. Activity calls are given as the source filed them. Unless noted, calls come from the whole dose curve; as a rule, active = well fitted curve in the direction sought with a large enough effect in the repeat runs; inconclusive = weak or mixed curves; inactive = no such curve, though single readings can be large; an effect the other way counts as inactive or inconclusive. Residues, ends and D or L forms follow the SMILES beside them.
# Legend:
# [1] = qHTS assay to identify small molecule antagonists of the glucocorticoid receptor (GR) signaling pathway - cell viability counter screen (AID 720693); note: nearly all actives have a fitted effect of over 55% in size
# [2] = qHTS assay for identifying genotoxic compounds that show differential cytotoxicity against isogenic chicken DT40 cell lines with known DNA damage response pathways - wild type cell line (AID 743012); note: nearly all actives have a fitted effect of over 60% in size; note: potency is the fitted concentration of half-maximal effect
# In short: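 CellTiter-Glo luminescence readout of viability in wild type DT40 cells after 40 h compound exposure at 37 C/5% CO2; 300 cells/well; reagent incubated 30 min at room temperature before reading.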
# [3] = qHTS assay for identifying genotoxic compounds that show differential cytotoxicity against isogenic chicken DT40 cell lines with known DNA damage response pathways - Rev3 mutant cell line (AID 743014); note: nearly all actives have a fitted effect of over 55% in size; note: potency is the fitted concentration of half-maximal effect
# [4] = qHTS assay for identifying genotoxic compounds that show differential cytotoxicity against isogenic chicken DT40 cell lines with known DNA damage response pathways - Rad54/Ku70 mutant cell line (AID 743015); note: nearly all actives have a fitted effect of over 60% in size; note: potency is the fitted concentration of half-maximal effect
# [5] = qHTS assay to identify small molecule antagonists of the androgen receptor (AR) signaling pathway - cell viability counter screen (AID 743033; note: nearly all actives have a fitted effect of over 45% in size)
# [6] = qHTS assay to identify small molecule antagonists of the androgen receptor (AR) signaling pathway using the MDA cell line - cell viability counter screen (AID 743041; note: nearly all actives have a fitted effect of over 45% in size; note: potency is the fitted concentration of half-maximal effect)
# In short: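 Compound exposure lasted 16 h at 37C in MDA-kb2 AR-luc cells stimulated with R1881. Protease-based CellTiter-Fluor reagent was applied for the final 30 min and fluorescence measured.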
# [7] = target: Androgen receptor (Homo sapiens) (UniProt P10275); assay: qHTS assay to identify small molecule antagonists of the androgen receptor (AR) signaling pathway (AID 743035; active = well fitted inhibition curve with a large enough effect in the signal ratio in the repeat runs, not every such curve was filed as active; the % refers to the signal ratio)
# Sequence of Androgen receptor (Homo sapiens) (P10275 whole entry, looked up): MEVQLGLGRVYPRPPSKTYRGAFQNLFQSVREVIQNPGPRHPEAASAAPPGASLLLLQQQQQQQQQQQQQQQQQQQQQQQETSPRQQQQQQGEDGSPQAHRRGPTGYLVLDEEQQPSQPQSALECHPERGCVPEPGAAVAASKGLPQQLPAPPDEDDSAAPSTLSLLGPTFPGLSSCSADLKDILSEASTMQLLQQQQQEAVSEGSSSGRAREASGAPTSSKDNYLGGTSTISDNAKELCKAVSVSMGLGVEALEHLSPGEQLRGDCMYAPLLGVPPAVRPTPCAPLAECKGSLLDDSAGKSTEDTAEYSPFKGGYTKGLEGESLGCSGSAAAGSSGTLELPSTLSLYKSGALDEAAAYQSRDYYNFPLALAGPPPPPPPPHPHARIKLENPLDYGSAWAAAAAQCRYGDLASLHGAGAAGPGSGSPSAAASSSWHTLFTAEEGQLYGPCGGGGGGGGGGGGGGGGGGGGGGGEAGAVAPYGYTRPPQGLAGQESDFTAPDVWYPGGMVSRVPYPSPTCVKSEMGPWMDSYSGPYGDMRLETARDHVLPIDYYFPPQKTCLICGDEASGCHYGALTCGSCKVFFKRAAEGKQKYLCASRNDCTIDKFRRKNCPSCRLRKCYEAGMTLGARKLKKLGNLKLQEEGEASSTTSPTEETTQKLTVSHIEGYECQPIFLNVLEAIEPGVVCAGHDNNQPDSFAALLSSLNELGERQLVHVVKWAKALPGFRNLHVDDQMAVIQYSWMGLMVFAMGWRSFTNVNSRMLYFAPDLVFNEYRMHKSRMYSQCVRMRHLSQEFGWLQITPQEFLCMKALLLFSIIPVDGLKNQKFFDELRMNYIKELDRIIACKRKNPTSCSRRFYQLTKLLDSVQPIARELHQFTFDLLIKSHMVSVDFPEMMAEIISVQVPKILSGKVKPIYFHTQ
# In short: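 AR-bla HEK293 reporter cells; 4 h settle at 37C/5% CO2; compound + R1881 agonist, 16 h at 37C; LiveBLAzer B/G FRET substrate 2 h RT; fluorescence intensity read. qHTS format.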
# [8] = target: Androgen receptor (Homo sapiens) (UniProt P10275); assay: qHTS assay to identify small molecule agonists of the androgen receptor (AR) signaling pathway (AID 743036; active = well fitted activation curve with a large enough effect in the signal ratio in the repeat runs, with a control signal flat, not every such curve was filed as active; the % refers to the signal ratio)
# In short: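 Reporter line: GeneBLAzer AR-UAS-bla-GripTite (HEK293). Steps: plate cells, 4 h rest, add compounds, 16 h at 37C, add LiveBLAzer B/G substrate, 2 h at RT, read fluorescence.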
# [9] = target: Androgen receptor (Homo sapiens) (UniProt P10275); assay: qHTS assay to identify small molecule antagonists of the androgen receptor (AR) signaling pathway using the MDA cell line (AID 743042; note: nearly all actives have a fitted effect of over 55% in size)
# In short: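 MDA-kb2 breast carcinoma cells carrying MMTV-luciferase (AR/GR responsive) were co-treated with compounds and the agonist R1881 for 16 h at 37C. Inhibition read as ONE-Glo luminescence; CellTiter-Fluor fluorescence measured in parallel for cytotoxicity.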
SMILES,Potency [1],Potency [2],Potency [3],Potency [4],outcome [5],Potency [6],outcome [7],outcome [8],outcome [9]
CC(=O)Nc1nnc(S(N)(=O)=O)s1,inactive,inactive,inactive,inactive,inactive,inactive,,,
NC(N)=O,inactive,inactive and 24.3 µM (active),inactive and 17.2 µM (active),inactive and 21.7 µM (active),inactive,inactive,,,
NC(=O)c1cnccn1,inactive,inactive,inactive,inactive,inactive,inactive,,,
O=C(C1CCCCC1)N1CC(=O)N2CCc3ccccc3C2C1 (configuration not stated),inactive,inactive,inactive,inactive,inactive,inactive,,,
Nc1ccc(S(=O)(=O)Nc2nccs2)cc1,inactive,inactive,inactive,inactive,inactive,inactive,,,
O=S(=O)(O)NC1CCCCC1,inactive,inactive,inactive,inactive,inactive,inactive,,,
Cc1noc(NS(=O)(=O)c2ccc(N)cc2)c1C,inactive,inactive,inactive,inactive,inactive,inactive,,,
O=C(O)CCCCCCCC(=O)O,inactive,inactive,inactive,inactive,inactive,inactive,,,
O=S(=O)(O)c1ccc2cc(O)ccc2c1,inactive,inactive,inactive,inactive,inactive,inactive,,,
Nc1ccc(S(=O)(=O)c2ccc(N)cc2)cc1,inactive,inactive,inactive,inactive,inactive,inactive,,,
NC(N)=NC(=O)c1nc(Cl)c(N)nc1N,inactive,inactive,inactive,inactive,inactive,inactive,,,
Cc1ccc(S(=O)(=O)NC(=O)NN2CCCCCC2)cc1,inactive,inactive,inactive and 68.6 µM (active),inactive,inactive,inactive,,,
CCOc1ccc(NC(=O)CC(C)O)cc1 (configuration not stated),inactive,inactive,inactive,inactive,inactive,inactive,,,
NC(=O)NC1NC(=O)NC1=O (configuration not stated),inactive,inactive,inactive,inactive,inactive,inactive,,,
O=C(c1ccccc1)c1ccccc1,inactive,,,,inactive,inactive,inactive,inactive,inactive
CCCCOC(=O)CC(CC(=O)OCCCC)(OC(C)=O)C(=O)OCCCC,inactive,,inactive,inactive and 54.5 µM (active),inactive,inactive,,,
C[C@]12C=CC(=O)C=C1CC[C@@H]1[C@@H]2[C@@H](O)C[C@@]2(C)[C@H]1CC[C@]2(O)C(=O)CO,inactive,inactive,inactive,,inactive,inactive,,,
O=C(O)c1cccnc1,inactive,inactive,inactive,inactive,inactive,inactive,,,
OCCc1ccccc1,inactive,inactive,inactive,inactive,inactive,inactive,,,
Nc1ccn([C@H]2CC[C@@H](CO)O2)c(=O)n1,inactive,,24.3 µM (active),53.5 µM (active) and 24.3 µM (active),inactive,inactive,,,
Nc1ccc(O)c(C(=O)O)c1,inactive,inactive,inactive,inactive,inactive,inactive,,,

SMILES,Potency [1],Potency [2],Potency [3],Potency [4],outcome [5],Potency [6],outcome [7],outcome [8],outcome [9]
Cn1c(=O)c2[nH]cnc2n(C)c1=O,inactive,,,,inactive,inactive,,,
COc1c2occc2cc2ccc(=O)oc12,inactive,inactive,inactive,inactive,inactive,inactive,,,
O=C(O)CCC(=O)O,inactive,inactive,inactive,inactive,inactive,inactive,,,
CCCCCCCCCCCCCCCC(=O)O,inactive,11.9 µM (active) and inactive,inactive,inactive,inactive,inactive,,,
CCC1(c2ccccc2)C(=O)NCNC1=O,inactive,,,,inactive,inactive,,,
CC(O)C(=O)O (configuration not stated),inactive,inactive,inactive,inactive,inactive,inactive,,,
Cc1cn([C@H]2C[C@H](N=[N+]=[N-])[C@@H](CO)O2)c(=O)[nH]c1=O,inactive,,,,inactive,inactive,,,
NS(=O)(=O)c1cc(C(=O)O)c(NCc2ccco2)cc1Cl,inactive,inactive,inactive,inactive,inactive,inactive,,,
CCCNC(=O)NS(=O)(=O)c1ccc(Cl)cc1,inactive,inactive,inactive,inactive,inactive,inactive,,,
O=C(O)CS,inactive,inactive and 61.6 µM (active),inactive and 43.6 µM (active),inactive and 12.3 µM (active),inactive,inactive,,,
Cc1ccccc1C(OCCN(C)C)c1ccccc1 (configuration not stated),inactive,,inactive and 61.1 µM (active) and 54.5 µM (active),inactive and 61.1 µM (active) and 68.6 µM (active),inactive,inactive,,,
O=C(O)C(=O)O,inactive,inactive,inactive,inactive,inactive,inactive,,,
OC(Cn1cncn1)(Cn1cncn1)c1ccc(F)cc1F,inactive,inactive,inactive,inactive,inactive,inactive,,,
CC(=O)OCC(COC(C)=O)OC(C)=O,inactive,inactive,inactive,inactive,inactive,inactive,,,
N=C(N)c1ccc(OCCCCCOc2ccc(C(=N)N)cc2)cc1,,1.88 µM (active) and 5.42 µM (active) and 1.31 µM (active),2.98 µM (active) and 2.16 µM (active) and 1.85 µM (active),2.66 µM (active) and 2.72 µM (active) and 1.65 µM (active),,inactive,,,
Nc1ccc(C(=O)O)cc1,inactive,inactive,inactive,inactive,inactive,inactive,,,
O=C(O)CCCCC(=O)O,inactive,,,,inactive,inactive,,,
COC(=O)[C@H](Cc1ccccc1)NC(=O)[C@@H](N)CC(=O)O (H-Asp-Phe-OMe),inactive,inactive,inactive,inactive,inactive,inactive,,,
CC(O)CN(CCN(CC(C)O)CC(C)O)CC(C)O (configuration not stated),inactive,inactive,inactive,inactive,inactive,inactive,,,
O=C1CN(/N=C/c2ccc([N+](=O)[O-])o2)C(=O)N1,inactive,60.9 µM (active),54.3 µM (active) and 68.6 µM (active),60.9 µM (active),,15.6 µM (active) and 54.3 µM (active) and 48.6 µM (active),,,
